# Test results as given in PubChem BioAssay (EPA / NIEHS).
# Records with an inconclusive call do not appear. Active and inactive are the calls of the source. Rule for the calls, unless noted: active = hit-call score of the fitted dose curve at least 0.9, where 1 is the maximum; inactive = score below 0.9.
# Legend:
# [1] = CCTE_Harrill_HTTr_Viability_MCF7: CCTE's 6-hour Cell Viability Assessment for the High-Throughput Transcriptomics (HTTr) Platform, in MCF-7 cells cultured in DMEM + 10% fetal bovine serum, Harrill Lab (AID 2284010)
# Outline: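 Propidium iodide exclusion, imaged by high-content analysis, gauged viability after a six-hour exposure across eight concentrations. Cells were MCF-7 grown in DMEM with 10% fetal bovine serum; fits run in both directions against DMSO.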
# [2] = CCTE_Shafer_MEA_dev_firing_rate_mean: CCTE's Neural Network Formation Assay for Mean Firing Rate, Shafer Lab (AID 2284031);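 for AC50: curve fitted for loss of firing so AC50 reflects decreased mean firing rate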
# Outline: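 Spike frequency (spikes/recording length, averaged over active electrodes) was recorded on days 5, 7, 9 and 12 and collapsed to AUC; rat cortical cultures received compound continuously over 12 days of network development.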
# [3] = CCTE_Shafer_MEA_dev_per_burst_spike_percent: CCTE's Neural Network Formation Assay for Percent of Spikes in a Burst, Shafer Lab (AID 2284032);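 for AC50: fitted as a decrease in burst spike percentage below DMSO baseline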
# Outline: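 Value is trapezoidal AUC over recordings on days 5, 7, 9 and 12 of the well-mean fraction of spikes falling in single-electrode bursts; rat cortical cultures exposed continuously from plating, treatment renewed DIV 5 and 9, fitted downward against DMSO.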
# [4] = CCTE_Shafer_MEA_dev_active_electrodes_number: CCTE's Neural Network Formation Assay for Number of Active Electrodes, Shafer Lab (AID 2284040; active = hit-call score of the fitted dose curve at least 0.9, where 1 is the maximum;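 for AC50: potency for loss of active electrodes versus DMSO so lower counts are hits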)
# Outline: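 Counts electrodes per well firing at least 5 spikes/min, recorded on days 5, 7, 9 and 12 in rat cortical cultures dosed continuously from plating (treatment refreshed DIV 5, 9). Value is the area under the curve over recordings, fitted downward relative to DMSO.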
# [5] = CCTE_Shafer_MEA_dev_per_burst_interspike_interval: CCTE's Neural Network Formation Assay for Burst Interspike Interval, Shafer Lab (AID 2284044);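 for AC50: potency for a decrease of within-burst interspike interval below DMSO level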
# Outline: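 Primary rat cortical neurons on 48-well MEA plates, exposed from day 0 through day 12, treatment renewed at DIV 5 and 9. Within-burst interspike interval recorded days 5, 7, 9, 12, well-averaged, summarised as AUC; negative fit versus DMSO.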
# [6] = CCTE_Shafer_MEA_dev_burst_duration_mean: CCTE's Neural Network Formation Assay for Mean Burst Duration, Shafer Lab (AID 2284045);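 for AC50: curve fitted for loss meaning shorter burst duration than DMSO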
# Outline: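 Mean single-electrode burst duration (first to last spike), averaged over bursting electrodes per well, then integrated as area-under-curve across recordings at days 5, 7, 9 and 12. Rat cortical cultures on MEAs, compound present from plating, refreshed at feeds.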
# [7] = CCTE_Shafer_MEA_dev_interburst_interval_mean: CCTE's Neural Network Formation Assay for Mean Interburst Interval, Shafer Lab (AID 2284046);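 note: well-mean interburst interval of bursting electrodes as AUC over four recording days; curve fitted for decrease in interburst interval relative to DMSO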
# Outline: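 Developing rat cortical networks on 48-well MEAs receive compound from the day of plating. Burst intervals from each active electrode are averaged per well, and AUC over the recording days is fitted in the negative direction against DMSO.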
# [8] = CCTE_Shafer_MEA_dev_inter_network_spike_interval_mean: CCTE's Neural Network Formation Assay for Mean Inter-network Spike Interval, Shafer Lab (AID 2284047);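 for AC50: potency for a decrease in mean inter-network spike interval below DMSO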
# Outline: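 Rat cortical cultures, 1.5 x 10^5 cells/well on 48-well MEA plates; continuous exposure days 0–12, medium and compound refreshed DIV 5, 9. Mean time between consecutive network-spike peaks; AUC across DIV 5/7/9/12; DMSO baseline, negative fitting direction.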
# [9] = CCTE_Shafer_MEA_dev_network_spike_number: CCTE's Neural Network Formation Assay for Number of Network Spikes, Shafer Lab (AID 2284048);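 note: synchronized bursts across electrodes counted on days 5 7 9 12 and integrated as AUC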;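 for AC50: fit as a loss of signal meaning fewer network spikes than DMSO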
# Outline: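 Number of network spikes (coordinated firing across electrodes) recorded on days 5, 7, 9 and 12 and summarised as area under the curve. Rat cortical cultures on MEA, continuous compound exposure with full medium/treatment exchange at DIV 5 and 9.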
# [10] = CCTE_Shafer_MEA_dev_network_spike_peak: CCTE's Neural Network Formation Assay for Mean Number of Electrodes in Network Spike, Shafer Lab (AID 2284049);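 for AC50: fitted for loss of signal meaning fewer electrodes in network spikes than DMSO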
# Outline: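 Rat cortical primary culture, 1.5 x 10^5 cells/well, 48-well MEA (16 electrodes/well). Dosing day 0 through DIV 12, full media/compound exchange DIV 5, 9. AxIS adaptive spike detection; AUC over days 5/7/9/12; loss-of-signal vs DMSO.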
# [11] = CCTE_Shafer_MEA_dev_spike_duration_mean: CCTE's Neural Network Formation Assay for Mean Spike Duration, Shafer Lab (AID 2284051);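 note: mean network spike duration pooled as area under curve over DIV 5 to 12 recordings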;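 for AC50: potency for a decrease in mean network spike duration versus DMSO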
# Outline: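 Readout is the average length of network spikes, clustered firing across electrodes, summed over DIV 5, 7, 9 and 12 as area under the curve. Neurons from rat cortex developed networks on MEA plates under continuous 12-day exposure.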
# [12] = CCTE_Shafer_MEA_dev_network_spike_duration_std: CCTE's Neural Network Formation Assay for Standard Deviation of Network Spike Duration, Shafer Lab (AID 2284052);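 note: hits are decreases in network spike duration SD versus DMSO vehicle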
# Outline: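 Read-out is the trapezoidal area-under-the-curve across recordings made on days 5, 7, 9 and 12, fitted in the negative direction against DMSO baseline. Neurons were primary rat cortical cells treated from day 0, with treatment renewed at each feed.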
# [13] = CCTE_Shafer_MEA_dev_per_network_spike_spike_number_mean: CCTE's Neural Network Formation Assay for Mean Number of Spikes in a Network Spike, Shafer Lab (AID 2284053);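 for AC50: fitted as decrease in spikes per network spike relative to DMSO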
# Outline: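 Continuous twelve-day exposure of developing rat cortical networks grown over 16 microelectrodes per well; spontaneous firing is captured at four time points, and the per-network-spike spike number is integrated over development by trapezoidal AUC.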
# [14] = CCTE_Shafer_MEA_dev_per_network_spike_spike_percent: CCTE's Neural Network Formation Assay for Percent of Spikes in a Network Spike, Shafer Lab (AID 2284054)
# Outline: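 Metric: fraction of spikes falling in a 0.05 s window at network-spike peaks. Recordings were made on days 5, 7, 9 and 12 and collapsed by trapezoidal AUC. Cultures were rat cortical neurons on MEA plates, dosed continuously from plating, re-dosed at media changes.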
# [15] = CCTE_Shafer_MEA_dev_AB: CCTE's Alamar Blue Assay for Cytotoxicity in the Neural Network Formation Assay, Shafer Lab (AID 2284083; active = hit-call score of the fitted dose curve at least 0.9, where 1 is the maximum;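 note: resazurin reduction fluorescence as viability of cultured neurons; twelve days of exposure from plating with re-dosing on DIV 5 and 9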)
# Outline: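 Fluorescent resazurin reduction serves as the viability read-out, with DMSO as negative control and baseline. Cells were primary rat cortical neurons grown on MEA plates and dosed from day 0 to day 12, treatment renewed on DIV 5 and 9.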
# [16] = CCTE_Shafer_MEA_dev_mutual_information_norm: CCTE's Neural Network Formation Assay for Mutual Information Normalization, Shafer Lab (AID 2284091);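 for AC50: mutual information between electrodes summarised as area under curve across four recording days; potency is for a decrease in mutual information relative to DMSO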
# Outline: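 Shared information across electrodes, tracked on days 5, 7, 9 and 12 of network development and collapsed as trapezoidal area under the curve. Rat cortical cultures were treated continuously from plating, with treatment renewed at feeds on DIV 5 and 9; DMSO baseline, negative-direction fit.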
# [17] = CCTE_Shafer_MEA_dev_correlation_coefficient_mean: CCTE's Neural Network Formation Assay for Mean Correlation Coefficient, Shafer Lab (AID 2284093);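 for AC50: well mean pairwise spike train correlation integrated as AUC over recording days 5 to 12; potency fitted for loss of correlation relative to DMSO vehicle wells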
# Outline: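 Read-out: well-mean correlation coefficient of spike trains between electrode pairs, collapsed over four recording days as trapezoidal area-under-the-curve. Developing rat cortical neuron networks grown on MEAs received test chemical continuously from plating.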
# [18] = CCTE_Shafer_MEA_dev_bursting_electrodes_number: CCTE's Neural Network Formation Assay for Number of Bursting Electrodes, Shafer Lab (AID 2284043; active = hit-call score of the fitted dose curve at least 0.9, where 1 is the maximum;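 for AC50: potency is for loss of bursting electrodes relative to DMSO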)
# Outline: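 Number of electrodes reaching ≥1 burst every 2 min was recorded at DIV 5, 7, 9 and 12 and collapsed as trapezoidal area under the curve. Cultures were rat cortical neurons on MEA plates, dosed continuously from plating with medium and treatment refreshed on DIV 5 and 9.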
# [19] = UKN2_HCS_IMR90_neural_migration: University of Konstanz (UKN) Leist Lab Neural Crest Cell Migration Assay in human induced IMR90 Pluripotent Stem Cells (UKN2) (AID 2284204); conditions: actives raise or lower the signal
# Outline: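 High-content imaging of calcein-AM and Hoechst stained cells quantifies migration into a stopper-defined gap after 24 h compound exposure. Neural crest cells from IMR90 iPSC migrated 24 h in EGF/FGF N2-S medium before dosing; DMSO baseline.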
# [20] = UKN2_HCS_IMR90_cell_viability: Viability Assessment in the University of Konstanz (UKN) Leist Lab Neural Crest Cell Migration Assay in human induced IMR90 Pluripotent Stem Cells (UKN2) (AID 2284233);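 note: cells exposed to compound for 24 h after a 24 h migration phase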
# Outline: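 After calcein-AM/Hoechst staining, viability is quantified by high-content fluorescence imaging, relative to DMSO, in iPSC (IMR90)-derived neural crest cells. Exposure lasts 24 h, starting after a 24 h migration period on PLO/laminin/fibronectin coating.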
compound,measurement,setting,value
Cc1ccc2cc3c(ccc4ccccc43)c3c2c1CC3,outcome,[1],inactive
C#CCN(C)[C@H](C)Cc1ccccc1,outcome,[2],inactive
same,outcome,[3],inactive
same,outcome,[4],inactive
same,outcome,[5],inactive
same,outcome,[6],inactive
same,outcome,[7],inactive
same,outcome,[8],inactive
same,outcome,[9],inactive
same,outcome,[10],inactive
same,outcome,[11],inactive
same,outcome,[12],inactive
same,outcome,[13],inactive
same,outcome,[14],inactive
same,outcome,[15],inactive
same,outcome,[16],inactive
same,outcome,[17],inactive
C[n+]1ccc(-c2cc[n+](C)cc2)cc1,AC50,[2],2.29 µM (active)
same,AC50,[3],1.71 µM (active)
same,AC50,[4],1.25 µM (active)
same,AC50,[18],1.18 µM (active)
same,AC50,[5],2.33 µM (active)
same,AC50,[6],2.29 µM (active)
same,AC50,[7],1.16 µM (active)
same,AC50,[8],0.76 µM (active)
same,AC50,[9],2.31 µM (active)
same,AC50,[10],1.38 µM (active)
same,AC50,[11],1.15 µM (active)
same,AC50,[12],1.42 µM (active)
same,AC50,[13],1.44 µM (active)
same,AC50,[14],1.81 µM (active)
same,AC50,[15],2.34 µM (active)
same,AC50,[16],2.29 µM (active)
same,AC50,[17],1.63 µM (active)
same,outcome,[19],inactive
same,outcome,[20],inactive
CCCCOC(=O)N(C)SN(C)C(=O)Oc1cccc2c1OC(C)(C)C2,outcome,[1],inactive
CC(=O)[O-].CC(=O)[O-].O.O.O.[Pb+2],outcome,[2],inactive
same,AC50,[3],23.5 µM (active)
same,AC50,[4],22.3 µM (active)
same,AC50,[18],18.5 µM (active)
same,outcome,[5],inactive
same,outcome,[6],inactive
same,outcome,[7],inactive
same,outcome,[8],inactive
same,AC50,[9],2.98 µM (active)
same,AC50,[10],12.5 µM (active)
same,AC50,[11],22.2 µM (active)
same,outcome,[12],inactive
same,AC50,[13],20.2 µM (active)
same,AC50,[14],15 µM (active)
same,AC50,[15],24 µM (active)
same,outcome,[16],inactive
same,AC50,[17],19.7 µM (active)
same,AC50,[19],32.8 µM (active)
same,outcome,[20],inactive
O=C(O)CNCP(=O)(O)O,outcome,[2],inactive
same,outcome,[3],inactive
same,outcome,[4],inactive
same,outcome,[18],inactive
same,outcome,[5],inactive
same,outcome,[6],inactive
same,outcome,[7],inactive
same,outcome,[8],inactive
same,outcome,[9],inactive
same,outcome,[10],inactive
same,outcome,[11],inactive
same,outcome,[12],inactive
same,outcome,[13],inactive
same,outcome,[14],inactive
same,outcome,[15],inactive
same,outcome,[16],inactive
same,outcome,[17],inactive
COP(=S)(Oc1cc(Cl)c(Br)cc1Cl)c1ccccc1 (configuration not stated),outcome,[1],inactive
[Cl-].[Cl-].[Cl-].[Pr+3],outcome,[1],inactive
COP(=S)(OC)SCC(=O)N(C)C=O,outcome,[1],inactive
[Cl-].[Cl-].[Cl-].[Gd+3],outcome,[1],inactive
Cc1cc(N)ccc1N,outcome,[1],inactive
CCOP(=O)(OCC)SCSCC,outcome,[2],inactive
same,outcome,[3],inactive
same,outcome,[4],inactive
same,outcome,[18],inactive
same,outcome,[5],inactive
same,outcome,[6],inactive
same,outcome,[7],inactive
same,outcome,[8],inactive
same,outcome,[9],inactive
same,AC50,[10],49.8 µM (active)
same,outcome,[11],inactive
same,outcome,[12],inactive
same,outcome,[13],inactive
same,AC50,[14],90.9 µM (active)
same,outcome,[15],inactive
same,outcome,[16],inactive
same,outcome,[17],inactive
same,outcome,[19],inactive
same,outcome,[20],inactive
CCCCC(CC)COC(=O)c1cc(Br)c(Br)c(Br)c1Br (configuration not stated),outcome,[1],inactive
same,outcome,[2],inactive
same,AC50,[3],18.8 µM (active)
same,AC50,[4],18.7 µM (active)
same,AC50,[18],18.8 µM (active)
same,outcome,[5],inactive
same,outcome,[6],inactive
same,AC50,[7],16.8 µM (active)
same,outcome,[8],inactive
same,outcome,[9],inactive
same,AC50,[10],18.9 µM (active)
same,AC50,[11],17.7 µM (active)
same,outcome,[12],inactive
same,AC50,[13],18.8 µM (active)
same,AC50,[14],18.9 µM (active)
same,AC50,[15],15.1 µM (active)
same,outcome,[16],inactive
same,AC50,[17],18.8 µM (active)
FC(F)(F)c1ccc(OCCCOc2c(Cl)cc(OCC=C(Cl)Cl)cc2Cl)nc1,outcome,[1],inactive
ClC1=C(Cl)[C@]2(Cl)[C@H]3[C@H]([C@H](Cl)C(Cl)[C@@H]3Cl)[C@@]1(Cl)C2(Cl)Cl (some centres not stated),outcome,[1],inactive
ClC=C(Cl)CCl,outcome,[1],inactive
C[n+]1ccc(-c2ccccc2)cc1,outcome,[2],inactive
same,outcome,[3],inactive
same,AC50,[4],4.33 µM (active)
same,AC50,[18],4.7 µM (active)
same,outcome,[5],inactive
same,outcome,[6],inactive
same,outcome,[7],inactive
same,outcome,[8],inactive
same,outcome,[9],inactive
same,AC50,[10],6.52 µM (active)
same,outcome,[11],inactive
same,outcome,[12],inactive
same,outcome,[13],inactive
same,outcome,[14],inactive
same,outcome,[15],inactive
same,outcome,[16],inactive
same,AC50,[17],8.7 µM (active)
same,outcome,[19],inactive
same,outcome,[20],inactive
